Assay outcomes as filed in PubChem BioAssay.
MOR-DOR inv ag: inverse agonists of MOR-DOR heterodimerization, primary screen, cell-based, luminescence; 340,000 tested, 0.21% active; Mu-type opioid receptor (Homo sapiens) + Delta-type opioid receptor (Homo sapiens), …; inhibition, % at 9.3 µM; cell-based MOR-DOR heterodimer luminescence, inverse agonism; in the data active means inhibition above about 22%, passing the limit was not always enough
HTR5A inv ag: HTR5A inverse agonists in luminescence cell assay, primary screen, counter-screen for OPRM1-OPRD1 heterodimer inverse agonist project, full-deck HTS. inhibition, % at 9.3 µM. 340,000 tested, 0.083% active. HTR5A cell line, inverse agonism; in the data active means inhibition mostly above about 23%, no sharp cut-off; inactive means mostly below about 18%
Target sequence (P47898 whole entry, looked up): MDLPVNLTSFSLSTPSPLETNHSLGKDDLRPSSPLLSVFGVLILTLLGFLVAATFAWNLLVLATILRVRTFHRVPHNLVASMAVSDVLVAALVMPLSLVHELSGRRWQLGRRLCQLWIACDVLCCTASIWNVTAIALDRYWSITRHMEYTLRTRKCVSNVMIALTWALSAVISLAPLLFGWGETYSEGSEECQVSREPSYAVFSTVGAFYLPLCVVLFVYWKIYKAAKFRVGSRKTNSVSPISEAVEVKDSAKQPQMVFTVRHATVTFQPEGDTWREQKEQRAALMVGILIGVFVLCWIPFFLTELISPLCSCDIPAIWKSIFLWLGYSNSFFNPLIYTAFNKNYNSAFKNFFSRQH
HTR5A ag: HTR5A agonists in luminescence cell assay, primary screen, counter-screen for OPRM1-OPRD1 heterodimer agonist project, full-deck HTS | activation, % at 9.3 µM | cell-based | 340,000 tested, 0.61% active | 5-hydroxytryptamine receptor 5A (Homo sapiens), P47898; in the data active means activation mostly above about 9.5%, no sharp cut-off; inactive means mostly below about 7.6%
MOR-DOR ag: agonists of OPRM1-OPRD1 heterodimerization, primary screen, cell-based, luminescence; 340,000 tested, 0.3% active; activation, % at 9.3 µM; Mu-type opioid receptor (Homo sapiens) + Delta-type opioid receptor (Homo sapiens), …; cells; AID 504326, 2011; in the data active means activation above about 18%
Each line names hits and unclear results; the compound was inactive in the other large screens. In the library only some 1.1% were active in any assay of this set; here they are far more common.

O=C1c2ccccc2C(=O)N1CC1c2ccccc2CCN1C(=O)CN1CCOCC1 (configuration not stated)	HTR5A ag 10.6
COc1ccc(-c2csc(NC(=O)C3=NN(c4ccccc4)C(=O)CC3)n2)cc1	HTR5A ag 10
COc1ccc(CN2C(=O)C(C)Nc3ncnc(N4CCN(c5ccccc5)CC4)c32)cc1 (configuration not stated)	MOR-DOR inv ag 50.4, HTR5A inv ag 41.9
Cc1cc(C)cc(NC(=O)c2cccc3c2C(=O)N(C2CCCCC2)C3)c1	none
Cc1ccc2[nH]c(=O)c(CN(CCCN3CCOCC3)C(=O)Nc3ccc(Cl)cc3)cc2c1	none
CCC(CC)c1nnc(NC(=O)CC(C)c2ccccc2)s1 (configuration not stated)	HTR5A ag 11.5
CCCc1nc2ccc(NC(=O)c3cccs3)cc2c(=O)n1Cc1ccc(Cl)cc1	none
CCCCn1c(=N)n(CC(O)COc2ccccc2)c2ccccc21 (configuration not stated)	none
COc1ccc(C(=O)N/C(=C/c2cccnc2)C(=O)N2CCCCCC2)cc1OC	HTR5A ag 8.8
Cc1cc(C)cc(OCC(=O)OC/C(O)=C(\C#N)c2nc3ccccc3[nH]2)c1	HTR5A ag 23, MOR-DOR ag 40
OC(CNCC1COc2ccccc2O1)COc1ccc(Cl)cc1 (configuration not stated)	HTR5A ag 9.6
CN(C(=O)c1ccc(NC(=O)Cc2ccc(NC(=O)C3CCCN(C(=O)C4CCCC4)C3)cc2)cc1)C1CCCC1 (configuration not stated)	none
Cc1cc(C)c(S(=O)(=O)/N=C2/C=C(Sc3ncn[nH]3)C(=O)c3ccccc32)cc1C	MOR-DOR ag 20
COC(=O)C1=C(C)N(Cc2ccccc2)C(=NCc2cccc(Cl)c2)N[C@H]1c1cccc(F)c1	MOR-DOR ag 28.1
C=CCn1c(SCC(=O)Nc2ccc(-c3nc4ccc(C)cc4s3)cc2)nnc1-c1ccccc1	MOR-DOR ag 19.9
CC(C)CC(=O)Nc1cccc2c1C(=O)N(c1ccccc1)C2=O	none
O=[N+]([O-])c1ccc(N2CCN(CCO)CC2)cc1Sc1ccccn1	none
COc1ccc(NS(=O)(=O)c2cccc(C(=O)NCCCn3ccnc3)c2)cc1	none
CCc1ccccc1N1C(=O)CC(N2CCc3ccccc32)C1=O (configuration not stated)	none
N/C(=N\OC(=O)c1ccc(Cl)cc1)c1ccccn1	none
CCN1CCCC1CNCc1cc(OC)c(OC)c(OC)c1 (configuration not stated)	none
CC(C)(C)C(=O)NC(=S)NNC(=O)c1ccc(-c2ccccc2)cc1	MOR-DOR inv ag 30.4, HTR5A inv ag 87.0
CCc1nnc(NC(=O)c2nc(S(=O)(=O)Cc3cccc(C)c3)ncc2Cl)s1	HTR5A ag 9.1
N#Cc1ccccc1OCC(=O)Nc1c(C(=O)C2CC2)oc2ccccc12	HTR5A ag 14.2
O=C(CCCCCn1c(=S)[nH]c2cc3c(cc2c1=O)OCO3)N1CCN(c2ccccc2)CC1	none
CCOc1ccc2c(c1)C(=O)C(=O)N2CC1COc2ccccc2O1 (configuration not stated)	none
O=C(CCc1n[nH]c(=O)[nH]c1=O)N1CCOCC1	none
O=C(CSc1nc2ccccc2c(=O)n1-c1ccccc1F)Nc1ccc2c(c1)CCC2	none
Cc1ccccc1N1CCN(C2CCCN(C(=O)CCC3(C)CC3)C2)CC1 (configuration not stated)	HTR5A ag 10
Cc1ccc(C)c(N2CCN(C(=O)Nc3ccc4c(c3)N(C)C(=O)CS4)CC2)c1	none
O=C(Nc1ccc(C2CCCCC2)cc1)C1CCCN(c2ncccn2)C1 (configuration not stated)	none
O=C(c1ccc(Cl)c(S(=O)(=O)NCc2ccco2)c1)N1CCN(c2ccccc2F)CC1	HTR5A ag 13
CC(NC(=O)Cn1cc([N+](=O)[O-])cn1)c1ccc(C(C)(C)C)cc1 (configuration not stated)	none
Cn1c(/C=C/c2ccccc2)nc2ccccc2c1=O	none
O[C@@H](c1cc(C(F)(F)F)nc2c(C(F)(F)F)cccc12)[C@H]1CCCCN1	MOR-DOR ag 21
O=C(NCC1COc2ccccc2O1)c1cn(Cc2ccc(F)cc2)nn1 (configuration not stated)	HTR5A ag 12.9
Cc1cc(SCC(=O)Nc2cccc(S(=O)(=O)N3CCOCC3)c2)nc2ccccc12	none
Cc1ccccc1N1CCN(C2CCCN(C(=O)CCC(=O)N(C)C)C2)CC1 (configuration not stated)	none
CN(Cc1cn(-c2ccccc2)nc1-c1ccc(F)cc1)C(=O)CCC(=O)O	none
CC(C)CN1C(=O)c2ccc(C(=O)NCc3ccccn3)cc2C1=O	HTR5A ag 9.6
CCc1ccc(NC(=O)C2(c3ccccc3)CC2(Cl)Cl)cc1 (configuration not stated)	none
Cc1nn(-c2ccccc2)c(N)c1N=Nc1ccc(Cl)cc1	HTR5A ag 11
NC(=O)/C=C/C(=O)Nc1ccc(Cl)cc1	none
CCC(=O)Nc1nc2ccccc2n1Cc1ccc(Cl)cc1	HTR5A ag 14
O=S(=O)(Nc1cccc(-c2ccc(N3CCCCCC3)nn2)c1)c1ccc(C(F)(F)F)cc1	HTR5A ag 11
c1ccc(-c2nc(C3CCCCC3)c3ccccc3n2)cc1	HTR5A ag 12.8
COc1ccc(Br)c(C(=O)OCC(=O)NC(=O)NC2CCCC2)c1	none
CC(C)Cc1nnc(NC(=O)CSc2ncn[nH]2)s1	HTR5A ag 12.8
Nc1ccc(-c2c3ccc(=O)cc-3oc3cc(O)ccc23)c(C(=O)O)c1	MOR-DOR inv ag 32
Fc1ccc(Br)cc1C1C=C(c2ccc(Br)s2)Nc2ncnn21 (configuration not stated)	HTR5A ag 17
COC(=O)CCC(=O)c1oc2ccc(Br)cc2c1N	HTR5A ag 12
N/C(=N\OC(=O)c1ccc(Cl)c(Cl)c1)c1ccccn1	HTR5A ag 14
Cc1cc(C)c(O)c(CN(C)Cc2cc(Cl)cc(Cl)c2O)c1	HTR5A ag 13
CCCCn1c(C)csc1=Nc1cccnc1	none
C=CCN1C(=O)/C(=N/n2cnnc2)c2ccccc21	MOR-DOR inv ag 45.9
Oc1cccc2c(NC(=S)Nc3ccc(SC(F)F)cc3)cccc12	none
O=C(CCS(=O)(=O)c1ccc(Br)cc1)Nc1ccc2c(c1)OCO2	none
O=C(NCc1cccs1)C1CCN(S(=O)(=O)c2cccc3cccnc23)CC1	HTR5A ag 14
C1=CN2CCC1C(c1ccccc1)C2 (configuration not stated)	none
C=C[C@H](CC(C)C)N(Cc1ccccc1)S(=O)(=O)N(Cc1ccccc1)[C@@H](C=C)CC(C)C	MOR-DOR inv ag 42, HTR5A inv ag 32
Cc1cccc(NC(=O)C(=O)NCCc2c[nH]c3ccccc23)c1C	HTR5A ag 14
CCCn1c(SC(C(=O)Nc2cccc(OC)c2)c2ccccc2)nc2ccccc2c1=O (configuration not stated)	HTR5A ag 12.6
